Beta cell apopt = beta cell apoptosis inhibition; INS-1E cytokine-induced death, ATP luminescence, 48 h; percent of positive-control rescue, neutral wells zero; protection from apoptosis, % (concentration not given with the values); 0.8% of 300,000 active;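 active = Every replicate reaches about 75%, or at least half do and their mean reaches it too, limit read from the data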;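 note: higher means more ATP so stronger rescue from cytokine killing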
Gli-Sufu block = blocks Gli-Sufu signaling in a luciferase reporter. inhibition, % at 5 µM. 0.74% of 340,000 active. AID 588413. Sufu-KO-LIGHT fibroblasts, Gli luciferase reporter luminescence;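 active = inhibition above about 55%, limit read from the data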
697 NFkB inh = lowers PMA/ionomycin-induced NF-kB signal in 697 B cells | inhibition, % at 4 µM | AID 435022 | 0.33% of 330,000 active | 697 B-cell NF-kB luciferase reporter, 16 h; in the data active = inhibition above about 35%
Jurkat NFkB inh = lowers PMA/ionomycin-induced NF-kB signal in Jurkat cells; PMA/ionomycin-induced NF-kB luciferase reporter, luminescence; inhibition, % at 4 µM; 0.53% of 330,000 active; AID 435003; in the data active = inhibition above about 50%
Jurkat NFkB conf = lowers PMA/ionomycin-induced NF-kB signal in Jurkat cells; shares compounds with Jurkat NFkB inh; Jurkat NF-kB luciferase, 16 h; 27% of 2,700 active; inhibition, % at 4 µM;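 active = inhibition reaching about 45% at 4 µM in either replicate, limit read from the data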
697 NFkB conf = inhibitors of the PMA/ionomycin-induced NF-kB reporter in 697 B cells, retest. shares compounds with 697 NFkB inh. 697 B-cell NF-kB luciferase, 16 h. inhibition, % at 4 µM. 35% of 2,000 active. AID 449746; in the data active = inhibition mostly above about 28%, no sharp cut-off; inactive = mostly below about 22%
Gli-Sufu confirm = Gli-SUFU antagonism confirmation, single concentration. AID 602428. 40% of 2,500 active. inhibition, % at 5 µM. shares compounds with Gli-Sufu block. Sufu-KO-LIGHT cells, Gli luciferase reporter, luminescence;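 active = mean inhibition at 5 µM reaching about 45%, limit read from the data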
SufuKO cytotox = cytotoxicity counter-screen for Gli-SUFU antagonists; cytotoxicity, % at 5 µM; Sufu-KO-LIGHT cells cytotoxicity, ATP luminescence; shares compounds with Gli-Sufu block; 32% of 2,500 active;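 active = mean cytotoxicity at 5 µM above about 25%, limit read from the data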;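 note: cells exposed to compound overnight for roughly 16 to 18 hours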
Wnt3a cs = Wnt3a reporter inhibition counter-screen. AID 651995. shares compounds with Gli-Sufu block. Wnt-LIGHT cells, Wnt3a-driven luciferase reporter, luminescence. inhibition, % at 6.25 µM. 20% of 2,500 active;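 active = mean inhibition above about 25%, limit read from the data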
Hits are given with their value; i = inactive; nt = no result given. Only some compounds are listed: those with a hit (about 1.8% of all), similar ones and a draw of the others.

SMILES | Beta cell apopt | Gli-Sufu block | 697 NFkB inh | Jurkat NFkB inh | 697 NFkB conf | others
CSc1nc2ccccc2c(=O)n1-c1cccnc1 | i | i | i | i | nt
CN(C)P(=O)(C(Cl)=C(N1CCCCC1)N1CCCCC1)N(C)C | i | i | 40.7 | i | i
COc1ccc(C(=O)C2CCCN(Cc3cnc(C)s3)C2)cc1OC (stereo not given) | i | i | i | i | nt
CN(C)c1ccc(C(=O)N/N=C/C23CC[C@@H](O)CC2(O)CC[C@@H]2[C@@H]3CCC3(C)C(C4=CC(=O)OC4)CCC23O)cc1 (stereo not given in full) | i | i | i | i | i
CC(=NCc1cccnc1)c1c(O)n(-c2ccccc2)c(=O)[nH]c1=O | i | i | i | i | nt
Cc1ccc(-n2c(O)c(/C=N/NC(=O)c3ccncc3)c(=O)[nH]c2=O)cc1C | i | i | i | i | nt
CCC(=NCc1ccco1)c1c(O)n(-c2ccc(OC)cc2)c(=O)[nH]c1=O | i | i | i | i | nt
CCCCn1c(O)c(C(CC)=NC(C)c2ccccc2)c(=O)[nH]c1=O (stereo not given) | i | i | i | i | nt
COC(=O)C(C)Oc1cc(C)cc2oc(=O)c3c(c12)CCCC3 (stereo not given) | i | i | i | i | nt
Cc1cc(N=Nc2ccccc2C)ccc1N | i | i | i | i | i
CC(=O)OC1CC[C@]2(C#N)[C@H]3CC[C@]4(C)[C@H](C5C=CC(=O)O5)CCC4(O)C3CCC2(O)C1 (stereo not given in full) | i | i | i | i | i
C=CCn1c(O)c(C(CC)=NC(C)c2ccccc2)c(=O)[nH]c1=O (stereo not given) | i | i | 60.6 | i | 38.9
Cc1cc(C)cc(N2C(=O)NC(=O)/C(=C\c3cccn3-c3ccccc3)C2=O)c1 | i | i | 53.3 | i | 61.5
Cc1nc2cc(-c3cccc(F)c3)nn2c(C)c1CCC(=O)N1CCC2(CC1)OCCO2 | i | i | 36.0 | i | 35.7
COC(=O)C(C)Oc1cc(C)cc2oc(=O)c3c(c12)CCC3 (stereo not given) | i | i | 36.0 | i | 55.5
CCCCCCC(Cl)(Cn1ccnc1)c1ccccc1 (stereo not given) | i | i | i | i | nt
C[C@H]1CCCC(=O)CCC/C=C/c2cc(O)cc(O)c2C(=O)O1 | i | i | i | i | nt
COc1cc2c(cc1OC)[C@H]1C(=O)c3ccc4c(c3O[C@H]1CO2)C[C@@H](C(C)(C)O)O4 | i | i | i | i | nt
Cc1cc(C(=O)O)c(C)n1C1CC1 | i | i | i | i | nt
Cc1cc(C)cc(N2C(=O)NC(=O)/C(=C\c3cccn3-c3ccc(Cl)cc3)C2=O)c1 | i | i | i | i | nt
C[C@H]1CCC/C=C/[C@@H]2C[C@H](O)C[C@H]2[C@H](O)/C=C/C(=O)O1 | 116.9 | 88.9 | 65.7 | 97.8 | 80.8 | Jurkat NFkB conf=i
N=c1c2c(n(Cc3ccc(Cl)cc3Cl)c3c1CCC3)CCCC2 | 120.9 | i | 67.6 | i | 32.9
CC(=O)c1cn(Cc2ccccc2C#N)c2ccccc12 | nt | 58.7 | 47.2 | 52.2 | 29.8 | Jurkat NFkB conf=54.8;Gli-Sufu confirm=62.6;SufuKO cytotox=i;Wnt3a cs=34.1
COc1cc2c(cc1OC)[C@@H]1C(=O)c3ccc4c(c3O[C@@H]1CO2)C[C@H](C(C)C)O4 | 132.6 | 83.3 | 71.5 | 74.5 | 80.9 | Jurkat NFkB conf=77.8;Gli-Sufu confirm=85.3;SufuKO cytotox=42.2;Wnt3a cs=52.8
Cc1nn(C)c(C)c1P(=S)(c1c(C)nn(C)c1C)N(C)C | i | i | i | i | nt
Cc1ncc(CN2CCCC(C(=O)c3ccc(C(C)(C)C)cc3)C2)s1 (stereo not given) | i | i | i | i | nt | Gli-Sufu confirm=i;SufuKO cytotox=i;Wnt3a cs=i
CN(C)CCNC(=O)c1cccn(Cc2cc(C(F)(F)F)cc(C(F)(F)F)c2)c1=O | i | i | i | i | nt
O=C(c1ccc(C(F)(F)F)cc1)C1CCCN(Cc2ccncc2)C1 (stereo not given) | i | 55.8 | i | i | nt | Gli-Sufu confirm=i;SufuKO cytotox=i;Wnt3a cs=i

Bioassay records from PubChem BioAssay.
